Source: PubChem BioAssay (NCATS)
Inconclusive results are not listed. Activity calls are given as the source filed them. The call rests on the fitted dose curve; in most records, active means well fitted inhibition curve with a large enough effect; inconclusive means small, poorly fitted or top-dose-only effect, or effect the other way; inactive means flat fitted curve, though single readings scatter.

Test: qHTS for Inhibitors of Plasmodium falciparum (CP250) proliferation (AID 504320)
Conditions: P. falciparum CP250 in erythrocytes, SYBR Green DNA, 72 h; series mostly up to 6.7 µM; activity change, negative = inhibition: at the top concentration
Source text: Plasmodium falciparum is a virulent malarial parasite that kills 1-2 million people worldwide each year. Malaria not only inflicts tremendous suffering and morbidity on the human population, but has dramatically influenced the course of civilization with profound sociological and economic implications (Shah, S. 2010). Transmitted by mosquitoes, the sporozoite form of the parasite enters the blood stream to infect hepatocytes, where they become merozoites that infect red blood cells (erythrocytes). Within erythrocytes, merozoites begin a […] cycle of growth and division, after which the parasite is released to infect new red blood cells. Gametocytes, which form within erythrocytes as well, circulate in the bloodstream and are ingested by the mosquito, thereby completing the life cycle (see CDC website). To profile malarial lines for differential chemical responses and to identify inhibitors of malarial growth, an assay that measures P. falciparum growth and replication within erythrocytes was employed. This assay uses a DNA binding fluorescent dye (SYBR Green) to detect parasite DNA following cell lysis. Because mature erythrocytes lack DNA, only Plasmodium-derived DNA is detected. The P. falciparum line cp250, derived from a malarial isolate from Cambodia, (Mu, J., et al. 2010) was added to the panel of lines, Dd2, HB3, 7G8 and GB4 in this study. Laboratory of Assay Development and Screening Technology [ADST] and NIH Chemical Genomics Center [NCGC] Boston University, Chemistry Department, Center for Chemical Methodology and Library Development [CMLD-BU] NIH National Institute of Allergy and Infectious Diseases [NIAID]
ADST Assay Protocol Summary: The 1536-well SYBR Green viability assay was based on the method of Bennett et al (2004) and described previously in 1536-well format (Yuan J., et al. 2009). For screening 3 ul culture medium was dispensed into 1536 well black clear bottom plates (Aurora Biotechnologies) using a Multidrop Combi (Thermo Fisher Scientific Inc.), 23 nL compounds in DMSO were added by a pin transfer (Cleveland, P.H. and Koutz, P.J, 2005) using a pin tool-based delivery system (Kalypsys), and 5 ul of erythrocytes infected with P. falciparum one of five lines (cp250, Dd2, HB3, 7G8 or GB4, 0.3% parasitemia, 2.5% hematocrit final concentration) were added. The plates were incubated at 37C in a humidified incubator in 5% CO2 for 72 h, and 2 ul lysis buffer (20 mM Tris HCl, 10 mM EDTA, 0.16% saponin, 1.6% triton X, 10X SYBR Green I (supplied as 10,000X final concentration by Invitrogen) was added to each well. The plates were mixed for 25 sec with gentle shaking and incubated overnight at room temperature in the dark. The following morning, fluorescence intensity at 485(14) nm excitation and 535(25) nm emission wavelengths was measured on an EnVision (Perkin Elmer) plate reader. Plate reads were normalized relative to the control inhibitor (0.29 uM artemisinin) and vehicle (DMSO) wells present on each plate and then corrected by an algorithm using vehicle-only control plates at the beginning and end of the compound plate stack. References Shah, S. (2010). The Fever: how malaria has ruled humankind for 500,000 years. New York, Sarah Crichton Books. CDC web site, http://www.cdc.gov/malaria/about/biology/index.html Mu, J., Myers, R.A., Jiang, H., Liu, S., Ricklefs, S., Waisberg, M., Chotivanich, K., Wilairatana, P., Krudsood, S., White, N.J., et Plasmodium falciparum genome-wide scans for positive selection, recombination hot spots and resistance to antimalarial drugs Nature Genetics 2010, 42, pp 268-271 Bennett TN, Paguio, M., Gligorijevic, B., Seudieu, C., Kosar, A. D., Davidson, E., and Roepe, P. D. Novel, rapid, and inexpensive cell-based quantification of antimalarial drug efficacy Antimicrobial Agents Chemother. 2004, 48(5): pp 1807-10 Yuan J, Johnson RL, Huang RL, Wichterman J, Jiang HY, Hayton K, Fidock DA, Wellems TE, Inglese J, Austin CP, Su XZ. […]

Activity change, negative = inhibition, inactive:
CC(CCC(=O)OC[C@H]1O[C@H](C#Cc2ccccc2)C=C[C@H]1Oc1ccc(C)cc1)=NOC[C@@H](O)[C@H]1O[C@@H]2OC(C)(C)O[C@H]2[C@@H]1O 0.223%, COC(=O)CC=C1c2ccccc2[C@@H](O)[C@@H]1C -4.09%, CCN1C(=NCc2ccccc2)N[C@@H](c2ccccc2)[C@H](C(=O)OC)[C@H]1C 4.83%, COc1ccc(-c2nc(-c3ccccc3)c(NC(C)(C)C)o2)cc1 4.77%, C[C@@H]1C(c2ccccc2)CC(=O)C(=O)C[C@@H]1C(=O)N1CCCC1 (stereo not given in full) -1.15%, COC(=O)C1=C(C)N(CCC(C)O[Si](C)(C)C(C)(C)C)C(=O)N(C(C)=O)C1c1ccccc1 (stereo not given) 4.3%, COCCN1C(=O)NC(CCc2ccccc2)C(C(=O)OC)=C1C (stereo not given) 1.51%, C=CC[C@@H]1C=C(C(=O)OC)N(C(=O)C(F)(F)F)[C@@H](c2ccccc2Br)[C@@H]1C 0.385%, COCCN1C(=NCCc2cccnc2)NC(c2ccccc2)C(C(=O)OC)=C1C (stereo not given) -15.1%, C[C@H](NC(=O)N1CCc2nc(-c3ccccc3)c3c(c2C1)CO[C@@H](C)C3)c1ccccc1 2.68%, C=CCOC(=O)N[C@H](C(C(=O)OC)=C(C)NCc1ccccc1)c1cccc(OC)c1 8.14%, Cc1cc2c(nc1C)CCCCN2C[C@H](C)ON=C1[C@H]2CCn3c(=O)n(-c4ccccc4)c(=O)n3[C@@H]2[C@H](O)[C@@H]2O[C@H]12 -14.8%, COc1ccc2c(c1)C(=O)[C@@H](OC(=O)Nc1cc(OC)c(OC)c(OC)c1)[C@H](c1ccc(OC)c(Br)c1)O2 4.75%, COCC=CC1=CC2=CC(=O)C(C)(OC(=O)c3cnc4ccccc4n3)C(=O)C2=CN1Cc1ccc(OC)cc1 (stereo not given) 3.05%, C#CCCCON=C1C[C@@H](O)[C@H](O)[C@H]2[C@@H]3C(=O)N(C[C@@H]4CCCO4)C(=O)[C@@H]3CC[C@@H]12 6.57%, COc1ccc(-c2ccc3c(n2)CCCN3CC(O)CN2CCCc3nc(C)c(C)cc32)cc1 (stereo not given) -5.01%, COC(=O)c1nnc(C(=O)NCc2ccccc2)c2[nH]c3ccccc3c12 -1.42%, CCOC(=O)CCN1C(=O)[C@@H]2[C@H]3[C@H](O)[C@H](O)CC(=NNC(=O)OCc4ccc(OC)cc4)[C@H]3CC[C@H]2C1=O 1.21%, COC(=O)CC=C1c2ccc(F)cc2[C@@H](OC)[C@@H]1C 2.47%, C=C=CCCN1C(=O)NC(c2ccccc2)C(C(=O)OC)=C1C (stereo not given) -2.92%, C=CCCCN1C=C(C(=O)OCC)C(c2ccccc2)NC1=O (stereo not given) 0.0347%, CC1(C)O[C@H]2OC([C@H](O)CON3C(=O)c4ccccc4C3=O)[C@H](O)[C@@H]2O1 (stereo not given in full) 10.2%, Cc1cc2c(c(=O)o1)[C@H]1O[C@](c3ccsc3)(Cc3ccccc31)O2 2.62%, CC1(C)CC(=O)C2=C(C1)O[C@@]1(c3ccsc3)Cc3cc(C#N)ccc3[C@H]2O1 6.33%, COc1cccc2c1[C@H](C=Cc1ccccc1)[C@@H]([C@H](O)COC(C)=O)OC2 1.78%, COC(=O)c1nnc(SC)nc1C(=O)OC 4.9%, CC1(C)O[C@@H](C(O)(c2cc(C(F)(F)F)cc(C(F)(F)F)c2)c2cc(C(F)(F)F)cc(C(F)(F)F)c2)[C@H](C(O)(c2cc(C(F)(F)F)cc(C(F)(F)F)c2)c2cc(C(F)(F)F)cc(C(F)(F)F)c2)O1 2.59%, O=C1[C@H]2[C@@H]3[C@@H](O)[C@H](O)CC(=NOCc4ccccc4)[C@H]3CC[C@H]2C(=O)N1C[C@@H]1CCCO1 -0.0802%, COC1=C[C@H](C(=O)NCc2ccccn2)[C@H](C)[C@@H](c2ccccc2)CC1=O 1.43%, COc1cccc([C@H]2Oc3ccc(OC)cc3C(=NO[C@H](C)c3cn([C@H](CO)Cc4ccccc4)nn3)[C@H]2O)c1 -0.497%, CCN1C(=NCc2cccc(Cl)c2)N[C@@H](CCc2ccccc2)[C@H](C(=O)OC)[C@H]1C -6.89%, C[C@@H]1CC[C@H]2C(=O)N(Cc3cccc([N+](=O)[O-])c3)C[C@@H](O)CN2[C@@H]1c1cccc(Br)c1 -0.737%, O=C1[C@@H]2[C@H]3[C@H](O)[C@H](O)CC(=NOC[C@@H](O)COCc4ccco4)[C@@H]3CC[C@H]2C(=O)N1C1CCCCC1 6.85%, CC(C)C(=O)N[C@H]1CCCN1C(=O)C=Cc1ccccc1 10.8%, CCC12C=C(C=Cc3ccccc3)C(CC)(C1)C(c1ccccc1)CC2=O (stereo not given) 1.01%

Potency, inactive:
CCOC(=O)C(c1ccc(OC)c(OC)c1)C1c2ccccc2C=C(C)N1C(=O)OC (stereo not given), C=CC1=C2C=C(C3CC3)N(C(CO)CO)C=C2C(=O)C(C)(OC(=O)c2ccco2)C1=O (stereo not given), C#CCCOC(=O)N1C2=NC(C(=O)OC)=C(C(=O)OC)[C@@H]3N(C)c4ccccc4[C@]23C[C@H]1C(=O)OC, CCCCc1nc2c(c3c1C[C@H](C)OC3)CN(C(=O)C1CCCCC1)CC2, CCOC(=O)CN1C(=O)N[C@@H](CCc2ccccc2)[C@H](C(=O)OC)[C@H]1C
